Screening results from PubChem BioAssay.
An excerpt weighted towards active compounds, which were near 21% of everything screened.
Pf growth 48h – P. falciparum growth inhibition at 48 hours (one generation) | P. falciparum luciferase growth in erythrocytes, 48 h | Potency, µM (series often up to 28.7 µM), inactives show at the highest dose activity change, negative = inhibition, usual class: inhibitors | hit rate 5.9% among 310,000 | AID 504832; further: potency means the concentration at half of the fitted maximal effect; on the % scale 0 is the no-effect control and ±100 the full control effect
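Erythrocytes infected with P. falciparum carrying an integrated firefly luciferase reporter (2% hematocrit, 0.1% parasitemia final) were exposed to compounds in RPMI 1640 with 0.5% Albumax at 37 C, 5% CO2. Growth inhibition was scored as reduced luminescence.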
CHX counter – counter-screen hit for Shiga toxin inhibitors, cycloheximide. cell reporter, cycloheximide protein synthesis inhibition counterscreen. max response, %. hit rate 12% among 300,000; in the data active means max response mostly above about 13%, no sharp cut-off; inactive means mostly below about 14%; further: read at 38.3 µM for the half of the compounds with a filed dose; 0% is about no effect
NS1 inh – influenza NS1 inhibition | Potency, µM (doses to about 46.1 µM), for the others: at the top dose activity, positive = more growth | hit rate 0.4% among 270,000 | AID 2326; calls by dose curve; further: potency means the concentration at half of the fitted maximal effect; actives are rising curves; nearly all actives have a fitted effect of over 50% in size
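Compounds were scored for reversing the slow growth caused by influenza A NS1 in S. cerevisiae, measured by optical density at 600 nm. Assay medium contained 2% galactose at pH 6.0; NS1-free yeast of the same strain were the positive control.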
Giardia FBPA inh – Giardia lamblia aldolase inhibition | hit rate 0.71% among 290,000 | purified Giardia FBPA | AID 2451 | Potency, µM (top dose mostly 59.6 µM), inactives show at the top dose activity, negative = inhibition, hits mostly inhibitors | A8B2U2; further: potency means the concentration at half of the fitted maximal effect; on the % scale 0 is the no-effect control and ±100 the full control effect; nearly all actives have a fitted effect of over 55% in size
Target sequence (A8B2U2 whole entry, looked up): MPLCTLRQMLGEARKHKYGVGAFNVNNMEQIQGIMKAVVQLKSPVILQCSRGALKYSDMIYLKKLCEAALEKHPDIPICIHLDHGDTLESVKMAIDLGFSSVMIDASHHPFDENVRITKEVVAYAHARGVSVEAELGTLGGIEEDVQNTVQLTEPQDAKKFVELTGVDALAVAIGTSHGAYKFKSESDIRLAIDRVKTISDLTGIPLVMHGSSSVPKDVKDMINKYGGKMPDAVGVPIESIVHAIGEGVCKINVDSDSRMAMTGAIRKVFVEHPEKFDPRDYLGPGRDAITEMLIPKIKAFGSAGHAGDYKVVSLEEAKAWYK
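Giardia FBPA (40 nM reagent) was preincubated 10 min at RT with compound (up to 57.5 uM final), then substrate plus GAPDH/TPI/NAD/arsenate coupling system with diaphorase/resazurin was added; resorufin fluorescence (525/598 nm) was read after 20 min.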
Pf growth 96h – P. falciparum growth inhibition at 96 hours; P. falciparum luciferase reporter growth, 96 h; hit rate 6.9% among 320,000; Potency, µM (highest dose often 28.7 µM), for inactives: top-dose activity change, negative = inhibition, most hits filed as inhibitors; further: potency means the concentration at half of the fitted maximal effect; on the % scale 0 is the no-effect control and ±100 the full control effect
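Readout is luminescence from an integrated firefly luciferase in P. falciparum. Red cells, 2% hematocrit and 0.05% parasitemia final, were cultured with compound through two parasite generations (96 hours) at 37 C, 5% CO2.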
Shiga toxin inh – inhibitors of Shiga toxin in Vero cells | Vero cells, Shiga toxin protein synthesis inhibition reporter | inhibition, % at 38.7 µM | hit rate 9.2% among 290,000; in the data active means inhibition mostly above about 28%, no sharp cut-off; inactive means mostly below about 43%; further: 0% is about no effect
Starred values were filed as active, the others as inactive; [ ] = another dose, or the depositor's remark. Unless noted, the call rests on the fitted dose curve; in most records, active means well fitted curve in the direction sought with a large enough effect; inconclusive means small, poorly fitted or top-dose-only effect, or another doubt; inactive means no such curve, though single readings can be large; an effect the other way counts as inactive or inconclusive.

CC(=O)Oc1ccc(Cl)cc1/C=C/c1ccc2ccccc2n1 was read as Pf growth 48h 2.62µM*, CHX counter 37.4*, NS1 inh -24.4%, Giardia FBPA inh 1.5%, Pf growth 96h inconclusive and Shiga toxin inh 75.8*.
COc1ccc(NC(=O)c2ccc3[nH]c(C)c(C)c3c2)cc1 was read as Pf growth 48h 16.7%, CHX counter 38.7*, NS1 inh -7.1%, Giardia FBPA inh -10.6%, Pf growth 96h 32.1% and Shiga toxin inh 47.8*.
Screening Cc1ccc2nc(-c3ccccc3)oc(=O)c2c1 returned Pf growth 48h -0.4%, CHX counter 1.0, NS1 inh -46.1%, Giardia FBPA inh -2.6%, Pf growth 96h inconclusive and Shiga toxin inh 14.3.
Screening OCCC1CN(Cc2cccn2-c2nccs2)CCN1Cc1ccc(F)c(F)c1 (stereo unspecified) returned Pf growth 48h inconclusive, CHX counter -4.0, NS1 inh 2.0%, Giardia FBPA inh -3.0%, Pf growth 96h 13.1µM* and Shiga toxin inh -4.1.
For Cn1c(=O)cc(OCC(=O)NCCCN2CCN(c3ccccc3F)CC2)c2ccccc21 the results were CHX counter -5.5, NS1 inh -3.1%, Giardia FBPA inh -3.1%, Pf growth 96h inconclusive and Shiga toxin inh -14.3.
Cc1oc(-c2ccccc2)nc1Cn1cccc1C1=NC(c2ccccc2)CO1 (stereo unspecified) was read as Pf growth 48h inconclusive, CHX counter -2.4, NS1 inh -32.6%, Giardia FBPA inh 2.8%, Pf growth 96h 5.22µM* and Shiga toxin inh -2.7.
`CC(C)=CCN1CCN(Cc2cccn2-c2nccs2)CC1CCO` (stereo unspecified) gave Pf growth 48h -11.6%, CHX counter -0.7, NS1 inh 1.4%, Giardia FBPA inh 0.8%, Pf growth 96h 10.4µM* and Shiga toxin inh -4.8.
`COc1ccccc1CNC(=O)c1cc(S(=O)(=O)N2CCOCC2)cn1C` gave Pf growth 48h -8.6%, CHX counter -0.9, NS1 inh -6.3%, Giardia FBPA inh -15.9%, Pf growth 96h inconclusive and Shiga toxin inh -6.1.
`CCCS(=O)(=O)c1nc(S(=O)(=O)c2ccc(C)cc2)c(N2CCC(C(N)=O)CC2)s1` gave Pf growth 48h -6.9%, CHX counter 1.6, NS1 inh -10.6%, Giardia FBPA inh 10.4%, Pf growth 96h 10.4µM* and Shiga toxin inh -7.6.
`COc1cc(NC(=O)C2=C(N3CCOCC3)/C(=C\c3ccc(Cl)cc3Cl)CC2)cc(OC)c1OC` gave Pf growth 48h -20.6%, CHX counter -3.9, NS1 inh 18.4%, Giardia FBPA inh -1.4%, Pf growth 96h inconclusive and Shiga toxin inh -12.7.
C[N+]1(C)C[C@@H](O)C[C@@H]1C(=O)[O-] was read as Giardia FBPA inh -1.9%[21.7 µM].
For CCOc1cc(Br)c(CC(=O)O)cc1OCC the results were Pf growth 48h 130.7%, CHX counter 6.8, NS1 inh -2.7%, Giardia FBPA inh 6.4%, Pf growth 96h -7.1% and Shiga toxin inh 17.1.
Screening CN(C)/N=N/c1nc[nH]c1C(N)=O returned Pf growth 48h -6.8%, Giardia FBPA inh -4.9% and Pf growth 96h 6.1%.
`Oc1ccc(N=C/C=C/c2cccc(Br)c2)cc1-c1nc2ccccc2s1` gave Pf growth 48h inconclusive, CHX counter 32.5*, NS1 inh 0.8%, Giardia FBPA inh inconclusive, Pf growth 96h 4.5% and Shiga toxin inh 12.6.
Screening CCc1cccc(CC)c1NC(=S)NCCc1ccc(O)c(O)c1 returned Pf growth 48h inconclusive, CHX counter 1.1, Giardia FBPA inh -20.8%, Pf growth 96h inconclusive and Shiga toxin inh -2.5.
For CC(C)(C)OC(=O)N(c1cccc2cccnc12)S(=O)(=O)c1ccccc1Br the results were CHX counter 9.5 and Shiga toxin inh -9.4.
For C=CCN1N=C(/C=C/c2ccccc2)CCC1=O the results were Pf growth 48h 11.2%, CHX counter 20.2*, Giardia FBPA inh 6.2%, Pf growth 96h -4.0% and Shiga toxin inh 50.5.
CCN(CC)c1ccc(/C=N/Nc2nc3ccccc3[nH]2)c(O)c1 was read as CHX counter 52.5*, NS1 inh -62.5%, Giardia FBPA inh inconclusive, Pf growth 96h 1.17µM* and Shiga toxin inh 100.3*.
For C=CCN1CC[C@]23CCCCC2[C@H]1Cc1ccc(O)cc13 (stereo partly specified) the results were Pf growth 48h inconclusive, NS1 inh -5.2%, Giardia FBPA inh -2.4% and Pf growth 96h 15.1µM*.
`Cc1ccc([N+](=O)[O-])cc1S(=O)(=O)NCC1COc2ccccc2O1` (stereo unspecified) gave Pf growth 48h 2.6%, CHX counter 9.0, NS1 inh -28.6%, Giardia FBPA inh 16.6%, Pf growth 96h inconclusive and Shiga toxin inh -8.6.
For CC(C)N(C)C1CCN(C(=O)Nc2ccc(Cl)cc2)CC1 the results were Pf growth 48h -0.2%, CHX counter 1.5, NS1 inh -13.9%, Giardia FBPA inh -4.4%, Pf growth 96h 57.5% and Shiga toxin inh -9.5.
COC(=O)C1CCCCN1C(=O)c1cccc(OC2CCN(C(=O)C3CC3)CC2)c1 (stereo unspecified) was read as Pf growth 48h -24.8%, CHX counter 16.8, NS1 inh 5.5%, Giardia FBPA inh -8.5%, Pf growth 96h 6.4% and Shiga toxin inh 4.8.
For CCCCNC(=S)N/N=C/c1ccc(C)s1 the results were CHX counter 50.4*, NS1 inh -12.4%, Giardia FBPA inh 4.3%, Pf growth 96h 1.65µM* and Shiga toxin inh 60.6*.
Screening COc1ccccc1C(=O)NC(=O)COC(=O)C1(C)CC1(Cl)Cl (stereo unspecified) returned Pf growth 48h 4.4% and Pf growth 96h 18.5%.
For COc1ccc(NC(=S)NCc2cccs2)cc1 the results were Pf growth 48h 18.1%, CHX counter 19.4*, NS1 inh -3.7%, Giardia FBPA inh 0.8%, Pf growth 96h inconclusive and Shiga toxin inh 46.9*.
O=C(Nc1ccccc1NC(=O)c1ccco1)c1ccccc1 was read as Pf growth 48h 5.6%, CHX counter -13.4, NS1 inh 7.5%, Giardia FBPA inh 12.6%, Pf growth 96h 38.4% and Shiga toxin inh -6.9.
